Reference: the supplement of paper PMC6555819

Columns and labels:
Experiment in all cases: PBM binding z-score (relative to random genomic background probes); higher = stronger binding; sequences stand for … in GC…GCGATTGACAGCGTAGAATGAAGG
[1] = system: FXR:RXRa (NR concentration 270 nM, RXRa partner concentration 90 nM)
How it was run: (§1)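 Custom Agilent 4×180K protein-binding microarrays carried double-stranded probes, each with a 34-nt variable region. These regions held direct-repeat seeds, single-nucleotide variants, half-site ablations and random human genomic background sequences. Ligand-free nuclear receptor dimers were incubated on the arrays for 1 h, antibodies against each partner (one per run) detected binding, and scanned fluorescence was regression-normalized. Binding z-scores take the random background probes as reference.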

[2] = system: LXRa:RXRa (NR concentration 270 nM, RXRa partner concentration 90 nM)
How it was run: as §1

[3] = system: LXRa homodimer (NR concentration 270 nM)
How it was run: as §1

[4] = system: LXRb:RXRa (NR concentration 270 nM, RXRa partner concentration 90 nM)
How it was run: as §1

[5] = system: LXRb homodimer (NR concentration 270 nM)
How it was run: as §1

[6] = system: PPARa:RXRa (NR concentration 270 nM, RXRa partner concentration 90 nM)
How it was run: as §1

[7] = system: PPARg:RXRa (NR concentration 180 nM, RXRa partner concentration 90 nM)
How it was run: as §1

[8] = system: PPARg:RXRa 270nM:90nM, anti-RXR (NR concentration 270 nM, RXRa partner concentration 90 nM)
How it was run: as §1

[9] = system: PPARg:RXRa 30nM:10nM, anti-RXR (NR concentration 30 nM, RXRa partner concentration 10 nM)
How it was run: as §1

[10] = system: PPARg:RXRa 90nM:30nM, anti-RXR (NR concentration 90 nM, RXRa partner concentration 30 nM)
How it was run: as §1

| Sequence | PBM binding z-score [1] | PBM binding z-score [2] | PBM binding z-score [3] | PBM binding z-score [4] | PBM binding z-score [5] | PBM binding z-score [6] | PBM binding z-score [7] | PBM binding z-score [8] | PBM binding z-score [9] | PBM binding z-score [10] |
| --- | --- | --- | --- | --- | --- | --- | --- | --- | --- | --- |
| TCGAGTAGGTTTGTCGGGGCATTCAGCCAACATA | 0.314 | 0.103 | 0.0222 | 0.558 | -0.504 | 0.326 | -0.493 | 0.144 | 1.1 | 0.717 |
| GCTAGCAGGCCATTTGGGTCACTGAATGACGGGC | -0.0182 | -0.185 | -0.885 | -0.0353 | -0.763 | 1.33 | 0.576 | 0.447 | -0.489 | -0.116 |
| TTACCAAGATGAAGGTCGTTGATCCCTCTGTAGA | 1.47 | 1.91 | -0.0555 | 1.48 | -0.663 | 1.33 | 0.406 | 1.7 | 1.5 | 1.72 |
| CCTCGGAGGGCAACAGGAGGTCAGAGCTGCCAGA | 2.19 | 3.83 | 1.29 | 2.23 | -0.758 | 3.02 | 0.969 | 1.32 | -0.587 | 0.405 |
| AATACAGGGTCCCTAGGCCAGAGTAGGTACGAAT | -0.341 | -0.334 | -0.145 | -0.634 | -0.575 | -0.299 | 0.603 | 0.00679 | 0.133 | 0.0597 |
| CTACCAAGGTGAACAAGGTCGATGATTACTATTC | 0.946 | 0.835 | 0.167 | 1.18 | -0.531 | 2.13 | 1.2 | 0.941 | 0.12 | 0.353 |
| TCTAGTTGATCACGGAGGTCACACACGACGGGTA | 2.88 | 3.08 | 1.8 | 3.27 | 0.399 | 3.76 | 2.09 | 3.19 | 3.41 | 2.99 |
| CGAACTAAGTCAAGGACAGTGAATCTCCGCACGC | -0.155 | -0.206 | -0.211 | -0.441 | -0.793 | -0.228 | 0.372 | -0.132 | -0.287 | -0.694 |
| CGAAGTAGGTCAAGGACAGTGAATCTCCGCACGC | 3.88 | 2.75 | 0.0941 | 1.82 | -0.179 | 5.28 | 8.14 | 6.95 | 4.62 | 6.44 |
| ATATGTAGGTTATGGGTCATTCAGGTTGGTTCGC | 3.1 | 3.26 | 1.87 | 3.22 | 1.22 | 5.51 | 9.66 | 8.74 | 8.22 | 9.39 |
| AGAACGAGGGCATTGAGTTGATAGCACGGGTGGC | 0.832 | 0.491 | -0.273 | 0.0744 | -0.545 | 1.26 | 1.02 | 0.78 | -0.308 | 6.55e-05 |
| TCTGCTAGGTCAGTTGGTCCGCTAACGAGCTGCC | 0.769 | 0.595 | -0.724 | 0.186 | 0.781 | 0.869 | -0.334 | 1.28 | 1.13 | 0.949 |
| TCTATTAGTTGAAGGTCAACCGACGAGTCCGTTT | 3.86 | 4.66 | 4.55 | 3.9 | 1.95 | 3.95 | 1.56 | 3.57 | 3.89 | 3.78 |
| ATCTCTAGGTAAGAATCAGTTCAGTGAAGAACGC | 0.825 | 0.702 | 0.74 | 0.521 | 0.992 | 0.326 | 0.0299 | 0.324 | 0.4 | 0.435 |
| ATCTCTAGGTAAGGTTCAGTGAAAGATCGATAGA | 0.902 | 1.26 | 0.551 | 1.07 | 1.03 | 1.4 | 1.25 | 2.17 | 0.962 | 1.9 |
| ATCTCTAGGTAAAGATAGTTCAGTGAGTGCAAAT | -0.0159 | 4.06 | 1.22 | 0.833 | 0.569 | 0.673 | 0.242 | 0.661 | 0.182 | 0.714 |
| CGTCCAAGGTCAATGCTAGGTCAGTGAGAGCATT | 6.44 | 5.68 | 2.93 | 4.16 | 0.966 | 5.13 | 4.1 | 4.72 | 2.14 | 3.48 |
| CCTTACGGTTCAAGGTTATAGCACGGGTGGTACG | 2.11 | 1.96 | 0.742 | 1.66 | 0.441 | 2.53 | 0.899 | 1.18 | 0.229 | 0.767 |
| ATACCAAGTTGATCGTGAGGTCGTTGATACTAAC | 1.48 | 1.03 | 0.823 | 1.31 | 0.171 | 1.22 | 0.148 | 0.229 | 0.0312 | 0.0356 |
| GGAACAAGGGCAAGTTGATAGCAGAGTTTGATGG | 0.62 | 0.417 | 0.0737 | 0.264 | -0.0748 | 0.929 | 1.04 | 0.726 | 0.251 | 0.632 |
| CCCACTGGGCCAAGGTCATTGATCAGTCAAAGCA | 3.13 | 2.95 | 1.44 | 2.57 | -0.562 | 3.8 | 4.07 | 4.12 | 1.57 | 3.3 |
| TCTCGGAGGACACGAAGGTCAGAACTTTCCAGAG | 0.92 | 1.16 | 0.605 | 1.31 | -0.708 | 1.69 | 0.527 | 1.59 | 2.55 | 1.96 |
| ACTATTAGTTGAGTTAGGGCAACCGATACGACGC | -0.00299 | -0.201 | 0.321 | -0.189 | 0.544 | -0.0901 | 0.832 | 0.293 | 0.372 | 0.303 |
